Assay [1] in a line: NCI Yeast Anticancer Drug Screen. Data for the rad50 strain (AID 155).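 Further: 0% = growth of vehicle-only cultures of the same strain.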 Conditions: S. cerevisiae rad50 strain growth inhibition, active compounds read high; at 50.0 µM unless noted. In short, it runs like this: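 Genetically altered yeast (DNA repair pathway); compound treatment; growth inhibition vs vehicle ctrl.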
Assay [2] in a line: NCI Yeast Anticancer Drug Screen. Data for the mec2-1 strain (AID 157). The settings on record: S. cerevisiae mec2-1 strain, active compounds read high; at 50.0 µM unless noted. In short, it runs like this:
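Mutant yeast (mec2-1) grown with compound; growth inhibition relative to vehicle control reported.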

The nature of assay [3]: NCI Yeast Anticancer Drug Screen. Data for the sgs1 mgt1 strain (AID 161).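 Further: 0% = growth of cultures given vehicle only.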 The settings on record: S. cerevisiae sgs1 mgt1 strain, active compounds read high; at 50.0 µM unless noted. In short, it runs like this:
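Growth of a repair-deficient yeast mutant was monitored after compound treatment and expressed as inhibition relative to vehicle-treated cultures.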

Assay [4] can be described thus: NCI Yeast Anticancer Drug Screen. Data for the cln2 rad14 strain (AID 165).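 Further: 0% = growth equal to vehicle treated cultures.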 The settings on record: S. cerevisiae cln2 rad14 strain, active compounds read high; at 50.0 µM unless noted. In short, it runs like this: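 Readout is yeast growth inhibition versus vehicle-treated controls, using a strain with cln2 and rad14 alterations exposed to compound.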
Assay [5] can be described thus: NCI Yeast Anticancer Drug Screen. Data for the bub3 strain (AID 167). The settings on record: S. cerevisiae bub3 mutant strain, active compounds read high; at 50.0 µM unless noted. In short, it runs like this: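 Yeast carrying a defined mutation is treated with each compound, and growth is compared with that of vehicle-exposed cells to give inhibition.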
A short description of assay [6]: NCI Yeast Anticancer Drug Screen. Data for the mlh1 rad18 strain (AID 175). The settings on record: S. cerevisiae mlh1 rad18 strain growth inhibition, active compounds read high; at 50.0 µM unless noted. In short, it runs like this: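 Genetically defined yeast (DNA repair-deficient) exposed to compounds; growth inhibition determined relative to vehicle.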

This is an account of results in PubChem BioAssay (NCI).

Values joined by “and” are separate entries in the source; they are usually repeats but may differ in a detail not shown here. Equal values may be shown once. The panel holds about 79,000 compounds, 15% with a hit somewhere; the sample as a whole holds those more often. Unmarked numbers belong to inactive results. Active and inactive are the calls of the source. No stated cut-off is given here; in the data, active means growth inhibition above about 70%; inactive means the rest.

Consider `Cc1cc(C)nc(/N=C(/N)Nc2ccc(S(=O)(=O)NC(=O)Nc3ccccc3)cc2)n1`, for which the growth inhibition in assay [1] was 21.5%; in assay [2], 2.55%; in assay [3], 5.8%; in assay [4] it was 1.8%; in assay [5], 0%; in assay [6], -4.2%.

On to `O=C(NCc1ccco1)Nc1ccccc1C(F)(F)F`, for which the growth inhibition is 2.3% in assay [1]; 0.2% in assay [2]; 18.5% in assay [3]; 19.6% in assay [4]; 20.4% in assay [5]; 17.1% in assay [6].

As to `Nc1nnc2nc(CC(=O)c3cccc([N+](=O)[O-])c3)/c(=C/C(=O)c3cccc([N+](=O)[O-])c3)n12`, the growth inhibition in assay [1] is 33.5%; in assay [2] it was 18.7%; in assay [3] it was 12.2%; in assay [4] it was 7.45%; in assay [5], -4.8%; in assay [6] it was 22.8%.

In the case of `O=[N+]([O-])c1cccc(S/N=C/c2ccccc2O)c1`, the growth inhibition was 98.8% (active) in assay [1]; 99.5% (active) in assay [2]; 99.2% (active) in assay [3]; 97.5% (active) in assay [4]; 99.2% (active) in assay [5]; 99% (active) in assay [6].

Turning to `Clc1c(Cl)c(Cl)c(C[n+]2c(Cl)sc3ccccc32)c(Cl)c1Cl`, the growth inhibition in assay [1] is 12.6%; in assay [2], 10.2%; in assay [3], 5.05%; in assay [4], -6.6%; in assay [5], 10.3%; in assay [6] it was 6.2%.

As to `Nc1ncnc2c1ncn2C1OC(C(O)CO)C(O)C1O` (stereo not given), the growth inhibition in assay [1] was -0.65% and -17.4%; in assay [2], -1.4% and -71.8%; in assay [3], -4.2% and -6.85%; in assay [4] it was -81.3% and 10.2%; in assay [5] it was 1.15% and 16.4%; in assay [6] it was -16.1% and -31.6%.

Regarding `CCOC(=O)C(CCc1ccccc1)C(C)=O` (stereo not given), the growth inhibition was -0.75% in assay [1]; -7.95% in assay [2]; -0.25% in assay [3]; 40.5% in assay [4]; 2.45% in assay [5]; -11.8% in assay [6].

For `COC1=Nc2ccccc2N2CCN=C12`, the growth inhibition is 4.55% in assay [1]; -23.6% in assay [2]; -8.7% in assay [3]; -1.35% in assay [4]; -8.75% in assay [5]; -12.8% in assay [6].

As for `CCc1ccc(NC(=O)c2ccc(Cl)cc2Cl)cc1`, the growth inhibition in assay [1] was 4.9%; in assay [2] it was 34.5%; in assay [3], 7.7%; in assay [4] it was 2.95%; in assay [5] it was 11.8%; in assay [6] it was 0.95%.

Regarding `C=C1C(=O)O[C@@H]2O[C@@]3(C)CC[C@H]4[C@H](C)CC[C@@H]1[C@@]24O3`, the growth inhibition in assay [1] is 26.6%; in assay [2] it was 26.9%; in assay [3], 52.1%; in assay [4] it was 22%; in assay [5], 12.2%; in assay [6], 40.5%.

As to `COc1ccccc1-n1c(=O)c(N=Nc2ccc(Br)cc2)c(O)n(-c2ccccc2C)c1=S`, the growth inhibition in assay [1] is 49.1%; in assay [2], 0.85%; in assay [3] it was 44.7%; in assay [4], -11.1%; in assay [5] it was -2.45%; in assay [6] it was 17.6%.

Turning to `COc1cc2c(cc1OC)C(C(N)=O)NCC2` (stereo not given), the growth inhibition in assay [1] was 10.2%; in assay [2], -35.8%; in assay [3] it was 25.6%; in assay [4], 12.2%; in assay [5] it was -7%; in assay [6], 17.6%.

In the case of `Cc1sc2ccccc2[n+]1CCC(=O)O`, the growth inhibition in assay [1] was -23.1%; in assay [2], -14%; in assay [3], -38.6%; in assay [4], -72.8%; in assay [5] it was -14.8%; in assay [6], -7.65%.

`CCN1CCC(S(=O)(=O)CCS(=O)(=O)C2CCN(CC)C2)C1` (stereo not given): the growth inhibition in assay [1] was -6.3%; in assay [2], 0.55%; in assay [3], 11.7%; in assay [4], 3.6%; in assay [5], 17.3%; in assay [6] it was 2.05%.

`CC(=O)Nc1cc([N+](=O)[O-])cc([N+](=O)[O-])c1O`: the growth inhibition in assay [1] is -7.5%; in assay [2], -6.95%; in assay [3], -1.6%; in assay [4], -24.8%; in assay [5], -10.8%; in assay [6], 7.2%.

In the case of `C=CCC(O)c1ccccc1OC` (stereo not given), the growth inhibition was 9.75% in assay [1]; 9.25% in assay [2]; 20.8% in assay [3]; 5.15% in assay [4]; -5.9% in assay [5]; 7.95% in assay [6].

For `Cc1ccc(S(=O)(=O)/N=S(/Cc2ccccc2)c2c(C)cccc2C)cc1` (stereo not given), the growth inhibition was 20.9% in assay [1]; 2.65% in assay [2]; 20.6% in assay [3]; 17.6% in assay [4]; -0.75% in assay [5]; 3.3% in assay [6].

On to `C(=C/c1ccccc1)/c1ccccc1`, for which the growth inhibition in assay [1] was -6.45%; in assay [2], -16.1%; in assay [3], -25.6%; in assay [4], 8.85%; in assay [5] it was -2.65%; in assay [6], -2.15%.

Turning to `CCCCCCCCCCSCC(=O)O`, the growth inhibition is -12.8% in assay [1]; -24.6% in assay [2]; -15.5% in assay [3]; -3.3% in assay [4]; -30.6% in assay [5]; -29.5% in assay [6].

Consider `O=c1[nH]c2cc(Cl)ccc2nc1/C(=N\O)C(O)c1ccc([N+](=O)[O-])cc1` (stereo not given), for which the growth inhibition in assay [1] is 8%; in assay [2], 14.2%; in assay [3], -21.2%; in assay [4] it was -24.6%; in assay [5] it was -17.2%; in assay [6], -5%.
